Source: ChEMBL document CHEMBL4513160, “CO-ADD screening of MMV (CH) - Small Polar Library”
Among all 21,000 compounds or so, fewer than 10 showed an effect of 50% or more. Not all results are given here. Entries with a potency or affinity are not part of this list.

Each molecule was assayed on Acinetobacter baumannii. Details: Concentration 300 ug.mL-1; ASSAY_TEST Inhibition of Bacterial Growth; detection method Absorption (OD600); MEDIA CAMHB; plate type 384well; NBS; CORNING #3640; time 18 hr.

SMILES | Inhibition [%]
CC(C)Oc1ncc(C(=O)N2CCC(O)CC2)cc1Cl | 1.14
C[C@H](N)c1cccc(OCCN(C)C)c1 | 5.56
C[C@@H]1CN(CCC(=O)NC2CCCC2)CC[C@]1(C)O | 3.95
O=S(=O)(CCN1CCN(c2nccs2)CC1)C(F)(F)F | 11.95
CS(=O)(=O)C[C@H]1CCCN1 | 4.73
CN(C(=O)c1ccc2c(c1)NC(=O)CS2)C1CCCC1 | 10.76
CN(C(=O)CCn1cccn1)C1CCS(=O)(=O)C1 (configuration not stated) | 0.97
NCCNS(=O)(=O)c1ccc(F)cc1C(F)(F)F | 9.19
CCn1cc(Br)c(C(C)=O)n1 | 15.72
CCc1nccn1CCNC(=O)Cc1nonc1C | 6.19
O=C(Nc1ncccc1O)c1cnns1 | 5.13
CN(C)CC[C@H](O)c1cccs1 | 11.43
Cc1occc1C(=O)N1CCC(NC(=O)C2CC2)CC1 | 4.82
CC(=O)c1cccc(COC(=O)c2cccnc2)c1 | 12
CC(C)c1noc(CN(C)C(=O)C2=NNC(=O)CC2)n1 | -1.48
CSCC(=O)N1CCN(S(=O)(=O)N2CCOCC2)CC1 | -0.38
CCSc1nccc(N)n1 | 18.01
CS(=O)(=O)NCCc1nc2c(s1)CCCC2 | 6.5
CNC(=O)c1cccc(NCc2cccnc2)n1 | 1.67

SMILES | Inhibition [%]
CCN(C(=O)C(C)O)C1CCCCC1 (configuration not stated) | 7.15
CN(Cc1ccc(Oc2ccccc2)cc1)C(=O)CN | 13.35
Cn1cc(S(=O)(=O)NCc2ccco2)cn1 | -0.88
O=C1CCCc2sccc2N1 | 14.86
CCCS(=O)(=O)N1C[C@@H](CN(C)CCO)[C@@H](CO)C1 | 1.24
CNC(=O)c1ccc(CNC(=O)c2ccoc2C)cc1 | 5.87
COc1ccc(NC2CC(=O)N(C)C2=O)cc1OC (configuration not stated) | 5.58
CCN1CCCC1CNC(=O)c1csc(NC(C)=O)n1 (configuration not stated) | -0.07
NCC(=O)NCCN1CCCCC1 | 9.69
CCn1nnnc1NCc1sccc1C | 11.07
CCOc1ncccc1C(=O)OC(C)C(=O)NC1CC1 (configuration not stated) | 0.66
O=C(Nc1cccc(Cl)c1Cl)C1CCS(=O)(=O)C1 (configuration not stated) | -2.85
CC(=O)c1cc[nH]c(=O)c1 | 3.77
O=C(CNC1CC1)NC[C@H]1CCc2ccccc2O1 | 0.42
Cc1ccc(CN(C)CC(=O)NCCC#N)o1 | 4.14
COc1ccc(CC(=O)NCC(C)C)c(OC)c1 | 9.02
CCCn1nnnc1CSCc1ccccn1 | 1.73
CCCOc1ccc2c(c1)CCN(C(=O)C(C)N)C2 (configuration not stated) | 14.38
